# From paper PMC7862700, “An all-to-all approach to the identification of sequence-specific readers for epigenetic DNA modifications on cytosine”
# How the values were obtained:
# Assay in all cases: DAPPL (digital affinity profiling via proximity ligation, sequencing); 10 mM Tris-HCl pH 7.5, 50 mM NaCl, 1 mM DTT, 4% glycerol, room temperature, 30 min; GST-TFs on glutathione beads, 16-mer random dsDNA library, 0.1% formaldehyde crosslink after washing; high values mean tight binding
# FEV = biological target: T1, FEV (Homo sapiens, UniProt Q99581 1-238); conditions: protein: recombinant; tags: N-terminal GST; dsDNA, one strand shown
# T1 sequence: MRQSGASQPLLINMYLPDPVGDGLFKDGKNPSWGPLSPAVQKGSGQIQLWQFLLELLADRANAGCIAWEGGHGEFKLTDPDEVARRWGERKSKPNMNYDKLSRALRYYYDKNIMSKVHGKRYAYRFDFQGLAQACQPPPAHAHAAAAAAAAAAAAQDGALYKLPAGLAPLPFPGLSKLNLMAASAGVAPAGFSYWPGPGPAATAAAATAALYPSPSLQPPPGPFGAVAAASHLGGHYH
# Summary of the method: (§1)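 Each value of binding signal is a hexamer's read frequency for a factor divided by the same hexamer's frequency in the tag-only sample. Barcoded, bead-captured GST fusions of human transcription factors made in yeast were pooled with that sample and incubated with 200 nmole of a random double-stranded 16-mer DNA library in Tris/NaCl/DTT/glycerol buffer at room temperature for 30 min. Washing, 0.1% formaldehyde crosslinking, proximity ligation, PCR and Illumina NextSeq500 sequencing followed.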
# ETV5 = ETV5 (Homo sapiens, UniProt P41161 1-510); conditions: protein: recombinant; tags: N-terminal GST; dsDNA, one strand shown
# Sequence of ETV5 (P41161 whole entry): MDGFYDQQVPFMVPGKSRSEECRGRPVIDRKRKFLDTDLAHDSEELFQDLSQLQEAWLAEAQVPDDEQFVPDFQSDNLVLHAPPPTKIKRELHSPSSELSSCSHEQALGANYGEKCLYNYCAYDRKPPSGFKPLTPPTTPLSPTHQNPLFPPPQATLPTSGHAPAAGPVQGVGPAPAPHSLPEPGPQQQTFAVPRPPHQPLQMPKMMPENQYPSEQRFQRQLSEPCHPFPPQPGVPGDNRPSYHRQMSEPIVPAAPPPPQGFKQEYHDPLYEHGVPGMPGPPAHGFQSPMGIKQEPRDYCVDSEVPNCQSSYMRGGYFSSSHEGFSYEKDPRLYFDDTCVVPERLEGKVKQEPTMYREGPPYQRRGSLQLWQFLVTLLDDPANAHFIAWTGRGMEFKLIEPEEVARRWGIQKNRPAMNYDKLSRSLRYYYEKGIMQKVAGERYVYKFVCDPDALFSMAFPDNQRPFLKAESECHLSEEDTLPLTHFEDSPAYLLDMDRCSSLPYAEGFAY
# Summary of the method: as §1
# HSF1 = HSF1 (Homo sapiens, UniProt Q00613 1-529); conditions: protein: recombinant; tags: N-terminal GST; chain copies: 3; dsDNA, one strand shown
# Sequence of HSF1 (Q00613 whole entry): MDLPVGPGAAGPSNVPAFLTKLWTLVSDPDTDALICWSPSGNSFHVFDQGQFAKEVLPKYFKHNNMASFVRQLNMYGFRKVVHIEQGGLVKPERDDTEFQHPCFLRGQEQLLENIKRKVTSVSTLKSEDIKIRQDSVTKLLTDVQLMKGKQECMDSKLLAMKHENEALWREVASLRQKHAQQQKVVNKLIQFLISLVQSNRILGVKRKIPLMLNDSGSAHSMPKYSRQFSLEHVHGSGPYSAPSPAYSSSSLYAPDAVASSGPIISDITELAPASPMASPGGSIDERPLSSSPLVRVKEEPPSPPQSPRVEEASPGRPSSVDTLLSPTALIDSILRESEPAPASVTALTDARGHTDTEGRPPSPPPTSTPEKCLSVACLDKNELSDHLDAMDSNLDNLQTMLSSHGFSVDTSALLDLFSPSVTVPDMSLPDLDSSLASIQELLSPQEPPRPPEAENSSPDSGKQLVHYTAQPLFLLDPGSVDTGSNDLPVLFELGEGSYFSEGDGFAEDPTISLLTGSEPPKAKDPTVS
# Summary of the method: as §1
# SPIC = biological target: T2, SPIC (Homo sapiens, UniProt Q8N5J4 1-248); conditions: protein: recombinant; tags: N-terminal GST; dsDNA, one strand shown
# T2 sequence: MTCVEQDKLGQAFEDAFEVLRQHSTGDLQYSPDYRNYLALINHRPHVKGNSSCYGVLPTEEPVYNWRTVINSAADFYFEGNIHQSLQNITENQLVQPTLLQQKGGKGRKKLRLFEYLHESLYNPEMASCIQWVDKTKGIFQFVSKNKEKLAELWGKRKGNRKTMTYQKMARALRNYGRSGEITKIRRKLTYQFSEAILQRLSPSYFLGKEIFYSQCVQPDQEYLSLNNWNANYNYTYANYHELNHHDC
# Summary of the method: as §1
# ELF4 = ELF4 (Homo sapiens, UniProt Q99607 1-663); conditions: protein: recombinant; tags: N-terminal GST; dsDNA, one strand shown
# Sequence of ELF4 (Q99607 whole entry): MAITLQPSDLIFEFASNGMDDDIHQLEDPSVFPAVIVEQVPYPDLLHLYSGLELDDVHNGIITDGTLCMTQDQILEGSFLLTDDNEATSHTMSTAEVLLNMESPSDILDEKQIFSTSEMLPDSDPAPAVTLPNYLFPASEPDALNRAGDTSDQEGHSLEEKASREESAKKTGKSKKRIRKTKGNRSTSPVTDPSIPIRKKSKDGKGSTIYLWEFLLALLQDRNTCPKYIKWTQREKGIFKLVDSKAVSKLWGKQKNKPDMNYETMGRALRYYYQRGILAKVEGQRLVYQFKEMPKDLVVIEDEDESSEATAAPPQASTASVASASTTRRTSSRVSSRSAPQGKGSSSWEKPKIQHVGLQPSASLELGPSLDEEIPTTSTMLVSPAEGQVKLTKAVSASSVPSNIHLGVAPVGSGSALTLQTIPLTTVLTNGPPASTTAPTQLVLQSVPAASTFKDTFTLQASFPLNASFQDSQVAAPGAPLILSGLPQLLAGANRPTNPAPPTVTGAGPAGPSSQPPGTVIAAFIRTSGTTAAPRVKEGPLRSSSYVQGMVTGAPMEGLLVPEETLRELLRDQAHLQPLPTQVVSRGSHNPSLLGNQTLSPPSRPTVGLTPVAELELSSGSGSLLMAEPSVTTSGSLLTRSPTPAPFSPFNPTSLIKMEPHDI
# Summary of the method: as §1
# ELK4 = biological target: T3, ELK4 (Homo sapiens, UniProt P28324-2 1-405); conditions: protein: recombinant; tags: N-terminal GST; dsDNA, one strand shown
# T3 sequence: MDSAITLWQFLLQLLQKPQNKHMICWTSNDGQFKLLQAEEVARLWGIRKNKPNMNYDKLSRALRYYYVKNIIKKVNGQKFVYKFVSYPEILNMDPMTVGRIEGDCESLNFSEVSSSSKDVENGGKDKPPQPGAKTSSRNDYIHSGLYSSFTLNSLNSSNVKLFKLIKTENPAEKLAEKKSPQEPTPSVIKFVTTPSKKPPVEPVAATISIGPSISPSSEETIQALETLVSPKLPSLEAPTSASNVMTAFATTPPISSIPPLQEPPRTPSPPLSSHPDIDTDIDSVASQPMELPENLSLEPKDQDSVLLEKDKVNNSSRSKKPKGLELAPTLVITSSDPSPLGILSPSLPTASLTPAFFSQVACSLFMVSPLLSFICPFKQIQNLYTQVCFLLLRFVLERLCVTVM
# Summary of the method: as §1
# ETV2 = biological target: T4, ETV2 (Homo sapiens, UniProt O00321 1-342); conditions: protein: recombinant; tags: N-terminal GST; dsDNA, one strand shown
# T4 sequence: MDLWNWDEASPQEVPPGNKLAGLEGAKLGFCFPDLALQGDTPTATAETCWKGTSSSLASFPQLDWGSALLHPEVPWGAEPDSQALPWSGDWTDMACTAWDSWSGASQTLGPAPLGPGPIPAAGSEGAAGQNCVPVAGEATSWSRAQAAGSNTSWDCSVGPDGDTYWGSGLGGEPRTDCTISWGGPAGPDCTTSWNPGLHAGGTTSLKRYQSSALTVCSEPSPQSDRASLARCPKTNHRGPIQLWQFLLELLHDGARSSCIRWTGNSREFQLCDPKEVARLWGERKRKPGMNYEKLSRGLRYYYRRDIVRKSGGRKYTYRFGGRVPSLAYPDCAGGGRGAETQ
# Summary of the method: as §1
# ELF3 = biological target: T5, ELF3 (Homo sapiens, UniProt P78545 1-371); conditions: protein: recombinant; tags: N-terminal GST; dsDNA, one strand shown
# T5 sequence: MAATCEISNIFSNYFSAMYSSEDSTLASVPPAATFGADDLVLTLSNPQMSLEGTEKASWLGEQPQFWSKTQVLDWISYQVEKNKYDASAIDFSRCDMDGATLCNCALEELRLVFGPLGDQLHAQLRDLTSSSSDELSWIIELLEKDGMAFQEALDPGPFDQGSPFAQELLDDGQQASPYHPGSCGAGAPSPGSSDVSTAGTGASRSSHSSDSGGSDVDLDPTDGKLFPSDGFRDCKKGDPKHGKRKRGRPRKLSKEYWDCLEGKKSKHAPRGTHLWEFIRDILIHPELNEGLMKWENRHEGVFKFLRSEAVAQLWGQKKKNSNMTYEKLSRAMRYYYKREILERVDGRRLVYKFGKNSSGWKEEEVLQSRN
# Summary of the method: as §1
# CRX = CRX (Homo sapiens, UniProt O43186 1-299); conditions: protein: recombinant; tags: N-terminal GST; dsDNA, one strand shown
# Sequence of CRX (O43186 whole entry): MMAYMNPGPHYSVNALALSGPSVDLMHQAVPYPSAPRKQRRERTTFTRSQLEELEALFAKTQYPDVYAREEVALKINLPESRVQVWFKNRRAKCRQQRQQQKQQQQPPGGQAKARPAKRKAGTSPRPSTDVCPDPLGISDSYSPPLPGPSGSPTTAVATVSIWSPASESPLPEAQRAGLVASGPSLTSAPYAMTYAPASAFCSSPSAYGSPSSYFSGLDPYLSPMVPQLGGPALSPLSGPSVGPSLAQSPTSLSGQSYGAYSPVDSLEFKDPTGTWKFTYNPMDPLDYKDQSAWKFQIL
# Summary of the method: as §1
# ETV1 = ETV1 (Homo sapiens, UniProt P50549 1-477); conditions: protein: recombinant; tags: N-terminal GST; dsDNA, one strand shown
# Sequence of ETV1 (P50549 whole entry): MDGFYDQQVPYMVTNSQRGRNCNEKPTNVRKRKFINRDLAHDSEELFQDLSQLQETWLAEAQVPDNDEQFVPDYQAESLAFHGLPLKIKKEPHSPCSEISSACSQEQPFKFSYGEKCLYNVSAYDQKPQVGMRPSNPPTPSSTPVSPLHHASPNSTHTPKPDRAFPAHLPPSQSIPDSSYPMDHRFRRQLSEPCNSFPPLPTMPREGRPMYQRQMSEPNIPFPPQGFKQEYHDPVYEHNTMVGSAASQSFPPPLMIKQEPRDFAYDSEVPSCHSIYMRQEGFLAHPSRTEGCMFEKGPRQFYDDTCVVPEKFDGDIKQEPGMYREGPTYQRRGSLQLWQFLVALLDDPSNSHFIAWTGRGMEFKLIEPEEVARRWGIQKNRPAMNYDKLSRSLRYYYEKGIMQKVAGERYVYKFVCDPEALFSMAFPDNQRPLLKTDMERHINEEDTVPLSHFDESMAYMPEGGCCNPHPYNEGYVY
# Summary of the method: as §1
# ERF = biological target: T6, ERF (Homo sapiens, UniProt P50548 1-548); conditions: protein: recombinant; tags: N-terminal GST; dsDNA, one strand shown
# T6 sequence: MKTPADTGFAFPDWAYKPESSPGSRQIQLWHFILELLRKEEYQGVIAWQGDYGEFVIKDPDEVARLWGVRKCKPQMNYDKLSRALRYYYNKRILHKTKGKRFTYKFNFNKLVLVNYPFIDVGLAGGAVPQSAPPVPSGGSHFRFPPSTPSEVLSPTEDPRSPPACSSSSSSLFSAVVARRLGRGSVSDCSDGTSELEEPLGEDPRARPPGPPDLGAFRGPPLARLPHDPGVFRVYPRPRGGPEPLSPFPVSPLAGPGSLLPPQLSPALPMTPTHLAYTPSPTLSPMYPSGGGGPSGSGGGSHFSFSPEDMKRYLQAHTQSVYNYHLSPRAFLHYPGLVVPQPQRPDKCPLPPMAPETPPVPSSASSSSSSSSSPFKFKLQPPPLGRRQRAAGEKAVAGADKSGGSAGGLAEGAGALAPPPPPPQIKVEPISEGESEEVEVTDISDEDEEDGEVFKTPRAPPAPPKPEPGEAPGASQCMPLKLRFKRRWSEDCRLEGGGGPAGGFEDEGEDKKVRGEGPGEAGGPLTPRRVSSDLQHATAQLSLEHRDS
# Summary of the method: as §1
# ETV3L = biological target: T7, ETV3L (Homo sapiens, UniProt Q6ZN32 1-361); conditions: protein: recombinant; tags: N-terminal GST; dsDNA, one strand shown
# T7 sequence: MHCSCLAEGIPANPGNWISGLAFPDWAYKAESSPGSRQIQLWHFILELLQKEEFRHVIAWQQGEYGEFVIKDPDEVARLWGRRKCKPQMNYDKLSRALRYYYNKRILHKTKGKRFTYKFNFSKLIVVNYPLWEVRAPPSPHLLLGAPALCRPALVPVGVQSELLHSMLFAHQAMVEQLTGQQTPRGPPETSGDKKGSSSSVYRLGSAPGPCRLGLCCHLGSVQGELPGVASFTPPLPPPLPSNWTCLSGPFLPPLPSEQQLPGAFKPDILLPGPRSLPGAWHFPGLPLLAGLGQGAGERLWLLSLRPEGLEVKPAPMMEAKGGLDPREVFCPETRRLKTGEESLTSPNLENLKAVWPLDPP
# Summary of the method: as §1
# ETS2 = biological target: T8, ETS2 (Homo sapiens, UniProt P15036 1-469); conditions: protein: recombinant; tags: N-terminal GST; dsDNA, one strand shown
# T8 sequence: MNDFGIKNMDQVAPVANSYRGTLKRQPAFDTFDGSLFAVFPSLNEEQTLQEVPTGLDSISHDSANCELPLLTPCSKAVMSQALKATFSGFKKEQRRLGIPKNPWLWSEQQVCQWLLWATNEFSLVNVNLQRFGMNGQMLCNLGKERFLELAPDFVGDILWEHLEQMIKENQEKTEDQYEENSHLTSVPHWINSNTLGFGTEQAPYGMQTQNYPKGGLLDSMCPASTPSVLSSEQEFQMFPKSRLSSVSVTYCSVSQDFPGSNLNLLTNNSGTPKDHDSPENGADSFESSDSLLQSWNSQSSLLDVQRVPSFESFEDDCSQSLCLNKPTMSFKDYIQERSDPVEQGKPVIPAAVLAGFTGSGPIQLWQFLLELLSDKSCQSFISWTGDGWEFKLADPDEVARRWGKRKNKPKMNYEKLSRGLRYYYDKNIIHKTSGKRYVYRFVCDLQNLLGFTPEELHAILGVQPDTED
# Summary of the method: as §1
# SPDEF = biological target: T9, SPDEF (Homo sapiens, UniProt O95238 1-335); conditions: protein: recombinant; tags: N-terminal GST; dsDNA, one strand shown
# T9 sequence: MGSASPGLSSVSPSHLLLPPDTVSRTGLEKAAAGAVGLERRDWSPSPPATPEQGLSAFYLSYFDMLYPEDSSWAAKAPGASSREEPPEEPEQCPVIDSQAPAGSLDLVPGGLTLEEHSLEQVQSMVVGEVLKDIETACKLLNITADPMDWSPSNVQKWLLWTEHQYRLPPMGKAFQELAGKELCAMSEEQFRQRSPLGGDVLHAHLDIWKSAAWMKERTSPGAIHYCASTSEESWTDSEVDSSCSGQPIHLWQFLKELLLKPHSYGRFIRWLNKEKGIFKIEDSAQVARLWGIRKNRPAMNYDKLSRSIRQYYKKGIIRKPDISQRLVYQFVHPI
# Summary of the method: as §1
# ETV7 = biological target: T10, ETV7 (Homo sapiens, UniProt Q9Y603 1-341); conditions: protein: recombinant; tags: N-terminal GST; dsDNA, one strand shown
# T10 sequence: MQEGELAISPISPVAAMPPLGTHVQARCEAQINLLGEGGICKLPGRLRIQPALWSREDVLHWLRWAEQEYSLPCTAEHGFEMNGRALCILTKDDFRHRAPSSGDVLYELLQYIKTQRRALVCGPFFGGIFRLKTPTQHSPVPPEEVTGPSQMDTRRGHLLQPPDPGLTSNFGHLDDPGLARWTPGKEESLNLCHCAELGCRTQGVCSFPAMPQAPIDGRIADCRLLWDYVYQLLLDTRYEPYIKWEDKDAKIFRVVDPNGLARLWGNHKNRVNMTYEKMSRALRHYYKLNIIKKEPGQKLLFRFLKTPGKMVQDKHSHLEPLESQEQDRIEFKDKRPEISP
# Summary of the method: as §1
# ELF5 = biological target: T11, ELF5 (Homo sapiens, UniProt Q9UKW6-2 1-255); conditions: protein: recombinant; tags: N-terminal GST; dsDNA, one strand shown
# T11 sequence: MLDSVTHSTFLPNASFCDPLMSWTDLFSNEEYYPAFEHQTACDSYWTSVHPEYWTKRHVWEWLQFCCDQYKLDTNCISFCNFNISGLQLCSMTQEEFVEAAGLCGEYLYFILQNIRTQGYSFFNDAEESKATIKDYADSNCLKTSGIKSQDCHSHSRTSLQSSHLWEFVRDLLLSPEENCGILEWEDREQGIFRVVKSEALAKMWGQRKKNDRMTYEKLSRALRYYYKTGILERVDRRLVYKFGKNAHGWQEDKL
# Summary of the method: as §1
# ETV3 = biological target: T12, ETV3 (Homo sapiens, UniProt P41162-2 1-143); conditions: protein: recombinant; tags: N-terminal GST; dsDNA, one strand shown
# T12 sequence: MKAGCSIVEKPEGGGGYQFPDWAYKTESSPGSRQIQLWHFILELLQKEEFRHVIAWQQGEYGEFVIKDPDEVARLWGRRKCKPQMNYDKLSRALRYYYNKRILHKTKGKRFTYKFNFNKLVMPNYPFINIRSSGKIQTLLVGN
# Summary of the method: as §1
# ETV6 = ETV6 (Homo sapiens, UniProt P41212 1-452); conditions: protein: recombinant; tags: N-terminal GST; dsDNA, one strand shown
# Sequence of ETV6 (P41212 whole entry): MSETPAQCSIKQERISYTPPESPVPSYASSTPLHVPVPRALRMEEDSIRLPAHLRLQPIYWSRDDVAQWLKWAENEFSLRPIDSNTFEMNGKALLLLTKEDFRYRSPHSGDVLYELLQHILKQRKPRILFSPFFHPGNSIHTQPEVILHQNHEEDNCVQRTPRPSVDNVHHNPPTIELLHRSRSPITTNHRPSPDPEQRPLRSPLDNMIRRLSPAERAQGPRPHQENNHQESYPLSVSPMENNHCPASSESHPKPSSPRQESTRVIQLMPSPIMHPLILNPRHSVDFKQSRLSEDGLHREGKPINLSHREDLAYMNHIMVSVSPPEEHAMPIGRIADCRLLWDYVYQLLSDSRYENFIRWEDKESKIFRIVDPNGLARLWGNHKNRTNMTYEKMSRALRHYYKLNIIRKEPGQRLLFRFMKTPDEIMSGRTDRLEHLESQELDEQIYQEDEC
# Summary of the method: as §1
sequence,measurement,setting,value
CCTCCT,binding signal,FEV,"1.46 fold enrichment (6-mer frequency, TF over GST control)"
same,binding signal,ETV5,"1.59 fold enrichment (6-mer frequency, TF over GST control)"
same,binding signal,HSF1,"1.3 fold enrichment (6-mer frequency, TF over GST control)"
same,binding signal,SPIC,"1.47 fold enrichment (6-mer frequency, TF over GST control)"
same,binding signal,ELF4,"1.66 fold enrichment (6-mer frequency, TF over GST control)"
same,binding signal,ELK4,"1.61 fold enrichment (6-mer frequency, TF over GST control)"
same,binding signal,ETV2,"1.45 fold enrichment (6-mer frequency, TF over GST control)"
same,binding signal,ELF3,"1.2 fold enrichment (6-mer frequency, TF over GST control)"
same,binding signal,CRX,"1.32 fold enrichment (6-mer frequency, TF over GST control)"
same,binding signal,ETV1,"1.52 fold enrichment (6-mer frequency, TF over GST control)"
same,binding signal,ERF,"1.64 fold enrichment (6-mer frequency, TF over GST control)"
same,binding signal,ETV3L,"1.44 fold enrichment (6-mer frequency, TF over GST control)"
same,binding signal,ETS2,"1.57 fold enrichment (6-mer frequency, TF over GST control)"
same,binding signal,SPDEF,"1.58 fold enrichment (6-mer frequency, TF over GST control)"
same,binding signal,ETV7,"1.61 fold enrichment (6-mer frequency, TF over GST control)"
same,binding signal,ELF5,"1.9 fold enrichment (6-mer frequency, TF over GST control)"
same,binding signal,ETV3,"1.46 fold enrichment (6-mer frequency, TF over GST control)"
same,binding signal,ETV6,"1.55 fold enrichment (6-mer frequency, TF over GST control)"
